NTMT1 inh – inhibitors of human N-terminal methyltransferase NTMT1; NTMT1 MTase-Glo SAH luminescence, purified enzyme; hit rate 2.5% among 59,000; AID 1645870; Potency, µM (titrated, usually from 114 µM), for inactives: at the top dose activity change, negative = inhibition, actives largely listed as inhibitors;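 further: plate controls were DMSO vehicle for no effect and no enzyme for full effect; nearly all actives have a fitted effect of over 65% in size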
Target sequence (Q9BV86 whole entry, looked up): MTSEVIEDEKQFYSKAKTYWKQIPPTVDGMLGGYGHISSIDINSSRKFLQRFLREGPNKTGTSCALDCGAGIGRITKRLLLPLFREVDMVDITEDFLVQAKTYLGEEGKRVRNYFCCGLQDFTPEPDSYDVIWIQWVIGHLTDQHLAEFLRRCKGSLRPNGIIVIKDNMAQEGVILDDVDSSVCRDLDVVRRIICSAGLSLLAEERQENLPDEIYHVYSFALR
HTT prom inh – inhibits huntingtin promoter activity; Potency, µM (top dose mostly 57.5 µM), for the others: at the top dose activity change, negative = inhibition, most hits filed as inhibitors; hit rate 0.93% among 48,000; HEK293 HTT promoter firefly luciferase reporter, 24 h; AID 1508623; further: nearly all actives have a fitted effect of over 50% in size
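HEK293 cells carrying firefly luciferase reporters were seeded at 2,500 per well in Opti-MEM and cultured for 24 h. They were then treated with compounds at up to 57.5 uM final for 24 h at 37 degrees C before Dual-Glo luminescence readout.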
HTT-AS act – HTT-AS promoter activation | HEK293 HTT-AS promoter firefly luciferase reporter, 24 h; response scale: percent change from vehicle, -100% = no light | Potency, µM (series often up to 57.5 µM), for the others: at the highest dose activity change, positive = activation, most hits filed as activators | hit rate 0.24% among 48,000; further: nearly all actives have a fitted effect of over 55% in size
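Firefly luciferase signal from promoter-reporter HEK293 cells was scaled between vehicle (0%) and zero RLU (-100%). Compounds were tested at final concentrations of up to 57.5 uM over 24 h at 37 degrees C. PTC124 at 50 uM final served as control inhibitor.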
* = called active by the depositor; ? = inconclusive; . = no result given; ! = not confirmed by another sample; [ ] = dose if it differs, or a comment. Shown are actives, neighbours in structure and some others; about 2.4% of the full set was active somewhere. The call rests on the fitted dose curve; in most records, active means well fitted curve in the direction sought with a large enough effect; inconclusive means small, poorly fitted or top-dose-only effect, or another doubt; inactive means no such curve, though single readings can be large; an effect the other way counts as inactive or inconclusive. Potency means the concentration at half of the fitted maximal effect.

SMILES	NTMT1 inh	HTT prom inh	HTT-AS act
Cn1cc(C2=C(c3cn(CCCSC(=N)N)c4ccccc34)C(=O)NC2=O)c2ccccc21	3.2µM*	.	.
Fc1cccc(-c2nc(-c3ccncc3)no2)c1	-3%	40%	4µM*
CCOC(=O)Cc1ccc(NC(=O)n2ncc3cc(Cl)ccc32)cc1	-19%	0.25µM*	-91%
CCOc1ccc(CCNC(=O)c2cc3sccc3n2CCN(C)C)cc1OCC	-23%	.	.
Nc1nccc2c1ncn2[C@@H]1C=C(CO)[C@@H](O)[C@H]1O	-97%	.	.
Cc1ccc(Cn2c(SCc3ccc(C(=O)N4CCCCC4)cc3)nc3ccncc32)cc1	-2%	13µM*	-60%
C=C(F)c1sc(CNCCCNc2cc(=O)c3ccccc3[nH]2)c(C)c1Br	0%[57.5 µM]	.	.
Cc1ccc2c(c1)N(C(=O)c1ccc(F)cc1)C(C)(C)CC2(C)c1ccccc1 (stereo not given)	-5%	28µM*	-29%
COc1cc(O)c(C(CC(=O)N2CCC(Cc3ccccc3)CC2)c2ccc3c(c2)OCO3)c(OC)c1 (stereo not given)	6%[228 µM]	.	.
CC1CCN(S(=O)(=O)c2nnc(NC(=O)c3cccc(F)c3)s2)CC1	24%	-29%	-29%
CCc1ccccc1NS(=O)(=O)c1ccc(OC)c2ncccc12	89µM*	-19%	-34%
Cc1cccc(/C=C(\C#N)c2nc3ccccc3c(=O)[nH]2)c1	16%	-5%	-17%
CCOc1ccc(NC(=O)Cn2c(=O)oc3cc(S(=O)(=O)N4CCC(C)CC4)ccc32)cc1	4%	10µM*	-49%
COc1ccc(NCc2cccn2-c2nnc(N3CCCCC3)s2)cc1OC	-2%	7.9µM*	-54%
CC(C)C(C(=O)N(C)C(C)C(N)=O)N(C)C(=O)C1CCCN1C(=O)/C=C/C=C/C(O)C(C)O (stereo not given)	9%[29.8 µM]	.	.
Cc1ccc2nc(NC(=O)c3cc(=O)c4cc(C)c(C)cc4o3)sc2c1	-10%	-13%	0%
COc1ccc(NS(=O)(=O)c2ccc(C)cc2)cc1C(=O)Nc1nc(-c2ccccc2)cs1	18%	.	.
CC1OC(OC2C(C)OC(OC3C(OC(=O)C45CCC(C)(C)CC4C4=CCC6C7(C)CCC(OC8OC(C(=O)O)C(O)C(O)C8OC8OC(CO)C(O)C(OC9OC(C)C(O)C(O)C9O)C8O)C(C)(CO)C7CCC6(C)C4(C)CC5)OC(CO)C(O)C3O)C(O)C2O)C(O)C(O)C1O (stereo not given)	4%[6.45 µM]	.	.
c1nc2nc(Nc3ccc(N4CCOCC4)cc3)nc(NC3CCCCC3)c2[nH]1	40µM*!	?	-26%
Cc1cccc(C#Cc2cc(F)cc(C#N)c2)n1	1%[57.5 µM]	.	.
COc1cc(C(=O)O)ccc1NC(=O)[C@@H]1N[C@@H](CC(C)(C)C)[C@](C#N)(c2ccc(Cl)cc2F)[C@H]1c1cccc(Cl)c1F	11µM*	.	.
Cc1cc(C)cc(NS(=O)(=O)c2ccc(-n3cccn3)cc2)c1	-1%	?	-35%
COc1cc(-n2c(=O)c3ccccc3n(Cc3cccc(Cl)c3)c2=O)cc(OC)c1OC	89µM*	-26%	-28%
CC(C)(C)OC(=O)N[C@@H](Cc1ccc(O[S+](=O)([O-])c2cccnc2)cc1)C(=O)N1CCN(c2ccccc2)CC1	2%[57.5 µM]	.	.
O=C(CCCCCCC(=O)Nc1ccc([C@H]2O[C@@H](CSc3nc(-c4ccccc4)c(-c4ccccc4)o3)C[C@@H](c3ccc(CO)cc3)O2)cc1)NO	43µM*!	64%	-6%
SMILES	NTMT1 inh	HTT prom inh	HTT-AS act
COC(=O)C1(C)c2[nH]c3ccccc3c2CCN1C(=O)CCl (stereo not given)	-1%[57.5 µM]	.	.
Cn1c(=O)c2c(ncn2CCO)n(C)c1=O	12%[57.5 µM]	1%	-15%
Cc1noc2ncnc(N3CCN(c4cccc(C(F)(F)F)c4)CC3)c12	8%	?	-45%
COc1cc(O)c(C(CC(=O)N2CCN(c3ccc(F)cc3)CC2)c2ccc3c(c2)OCO3)c(OC)c1 (stereo not given)	13%	.	.
CC(C)c1cc(C(=O)N2CC[C@@H](NC(=O)C3CC3)C2)n[nH]1	-7%[57.5 µM]	.	.
COc1cccc2sc(N3CCN(C(=O)CCS(=O)(=O)c4ccc(F)cc4)CC3)nc12	6%	22µM*	-38%
CC(=O)NCC(=O)N1[C@@H]2CC[C@H]1c1ccc(Nc3ncc(C(F)(F)F)c(NC4CCC4)n3)cc12	-4%	.	.
C=C(C)C1CCC(C)C12CC(O)C1(C)OC1C2OC(=O)C(N)CCC(=O)O (stereo not given)	0%[29.8 µM]	.	.
COc1cc(-c2ccno2)ccc1S(=O)(=O)N1CCN(c2ccccc2)CC1	-21%	-17%	-20%
Cn1nnnc1Sc1ncnc2scc(-c3ccc4c(c3)OCO4)c12	89µM*	.	.
CNc1oc(-c2cccc3c2OC(F)(F)O3)nc1C#N	2%	.	.
Cn1c(SCc2ccc(F)cc2)nc2ccc(C(=O)NCc3ccc(Cl)cc3)cc21	18%	?	-45%
CC1CCN(c2ccc(NC(=O)c3cccc(Cl)c3)cc2C(=O)O)CC1	45µM*	-9%	6%
CN(C)c1cccc(C(=O)Nc2ccc(-c3nc4ccccc4s3)cc2)c1	1%	-21%	-3%
N[C@@H](CC(=O)O)C(=O)Nc1ccc(Cl)cc1C(=O)c1ccc[nH]1	3%	.	.
Cc1cc2nc3ccc(=[N+](C)C)cc-3sc2cc1N	22µM*	-12%	-20%
NC(=O)Nc1cc(-c2ccc(CN3CCOCC3)c(F)c2)sc1C(=O)N[C@H]1CCCNC1	11%[57.5 µM]	.	.
c1ccc(N2CCN(c3ncnc4c3nc3n4CCCC3)CC2)cc1	0%	13µM*	-65%
CC(C)(C)c1ccc(CSc2nc3ncc(Br)cc3[nH]2)cc1	12%	.	.
Cc1ccc(-c2cc(NC(=O)c3ccccc3Cl)on2)cc1	10%	30%	4.5µM*
N[C@H]1CCN(c2cnc3c(O)ccc(C(=O)O)c3c2)C1	-4%	.	.
CCNC(=O)c1noc(-c2cc(Cl)c(O)cc2O)c1-c1ccc(OC)cc1	4%[57.5 µM]	.	.
Cc1ccc2[nH]c(=O)c3cc(C(=O)NCc4cccc(Cl)c4)sc3c2c1	?	-6%	-6%
CC[C@@H]1C(=O)N(C)c2cnc(Nc3ccc(C(=O)NC4CCC(N5CCN(CC6CC6)CC5)CC4)cc3OC)nc2N1C(C)C (stereo not given in full)	25µM*!	-3%	?
CN(C)C(=O)c1cc2cnc(Nc3ccc(N4CCNCC4)cn3)nc2n1C1CCCC1	4%	.	.
SMILES	NTMT1 inh	HTT prom inh	HTT-AS act
CCN1CCN(c2ncnc3c2cnn3-c2cc(Cl)ccc2C)CC1	-22%	-21%	-11%
CC1CCC(n2c3cnccc3c3cnc(Nc4ccc5c(n4)CCN(C(=O)CO)C5)nc32)CC1 (stereo not given)	0%[29.8 µM]	.	.
COc1cc(O)c2c(c1)C1OC1C[C@H](O)[C@H](O)C(=O)/C=C\C[C@H](C)OC2=O (stereo not given in full)	-12%[57.5 µM]	.	.
Cc1cccc2oc(NC3=NC(c4[nH]ncc4Cl)C4=C(CCCC4=O)N3)nc12 (stereo not given)	-11%	.	.
CC(C)=CCC/C(C)=C/CC/C(C)=C/CSc1ccccc1C(=O)O	50µM*	.	.
CC(C)c1cc(C(C)C)c(CC(=O)NS(=O)(=O)Oc2c(C(C)C)cccc2C(C)C)c(C(C)C)c1	40µM*!	?	-10%
Cc1cc(C)n2ncc(C(=O)Nc3ccc(C(F)(F)F)cc3)c2n1	-2%	.	.
CCOC(=O)C1CCN(C(=O)C(C)(C)NC(=O)Nc2ccc3ccccc3c2)CC1	6%	.	.
COc1cc(C(=O)OC[C@H]2O[C@H](O[C@@]3(CO)O[C@@H](CO)[C@H](O)[C@H]3O)[C@H](O)[C@@H](O)[C@@H]2O)ccc1O	14%[29.8 µM]	.	.
